Screening results: PubChem BioAssay, National Center for Advancing Translational Sciences (NCATS)
Only some compounds are listed: those with a hit (about 12% of all), similar ones and a draw of the others.
Sfp inh = Sfp phosphopantetheinyl transferase inhibition; Q9F4F7; Biochemical Sfp PPTase activity, qHTS; Potency, µM, without a hit: largest response in the series, negative = inhibition, actives largely listed as inhibitors; hit rate 3.5% among 310,000; AID 1490;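 note: the enzyme is Sfp with the accession as filed and its product quenches rhodamine fluorescence; 0% = enzyme reaction without inhibitor and -100% = no enzyme wells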
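Buffer: 50 mM Hepes-Na pH 7.6, 10 mM MgCl2, 0.01% Nonidet P-40, 0.01% BSA. Enzyme 15 nM, pre-exposed to compound 15 min; substrates then added and fluorescence change tracked over 30 min.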
G9a inh = inhibitors of human histone lysine methyltransferase G9a; Q96KQ7; G9a H3K9 monomethylation, AlphaScreen, 2 h; Potency, µM (top dose mostly 102 µM), for inactives: top-dose activity, negative = inhibition, usual class: inhibitors; hit rate 8.8% among 350,000; AID 504332; note: % is set by controls: 0 for no effect and ±100 for the full control effect; nearly all actives have a fitted effect of over 75% in size
Target sequence (Q96KQ7 913-1193 limits assumed): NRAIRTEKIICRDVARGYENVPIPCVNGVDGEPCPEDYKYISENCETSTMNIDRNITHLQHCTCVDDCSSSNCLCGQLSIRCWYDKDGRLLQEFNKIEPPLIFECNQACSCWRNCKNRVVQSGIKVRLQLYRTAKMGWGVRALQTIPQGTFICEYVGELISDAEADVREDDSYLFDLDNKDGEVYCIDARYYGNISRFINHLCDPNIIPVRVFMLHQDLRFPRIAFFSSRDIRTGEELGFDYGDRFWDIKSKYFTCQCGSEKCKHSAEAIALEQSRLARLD
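AlphaScreen read-out: biotin-H3K9 peptide (500 nM) methylation by 20 nM enzyme with 20 uM SAM, 2 h at room temperature after 15 min compound preincubation; anti-monomethyl H3K9 antibody plus donor/acceptor beads, 10 min dark.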
L3MBTL1 block = blocks human L3MBTL1; hit rate 0.66% among 230,000; AlphaScreen L3MBTL1–H3K9me1 peptide binding; Potency, µM (top dose mostly 57.1 µM), for the others: top-dose activity, negative = inhibition, hits mostly inhibitors; note: % is set by controls: 0 for no effect and ±100 for the full control effect; nearly all actives have a fitted effect of over 60% in size
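AlphaScreen proximity signal between nickel-chelate acceptor and streptavidin donor beads (final 10 ug/mL) reports binding of 50 nM L3MBTL1 to 75 nM biotin-H3 K9me1 peptide; complex incubated with compounds 30 min at room temperature; cefsulodin titration as control.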
JMJD2A Tudor inh = inhibitors of human JMJD2A Tudor domain; AlphaScreen JMJD2A-Tudor / H3K4me3 peptide binding; Potency, µM (top dose mostly 114 µM), without a hit: at the highest dose activity change, negative = inhibition, most hits filed as inhibitors; hit rate 4.4% among 390,000; AID 504339; note: % is set by controls: 0 for no effect and ±100 for the full control effect; nearly all actives have a fitted effect of over 50% in size
HP1b chromo inh = inhibitors of HP1-beta chromodomain binding to methylated histone tails; Potency, µM (series often up to 114 µM), inactives show top-dose activity change, negative = inhibition, most hits filed as inhibitors; AlphaScreen HP1-beta / biotin-H3K9me3 peptide binding; hit rate 0.56% among 390,000; AID 540317; P83916; note: nearly all actives have a fitted effect of over 70% in size
Target sequence (P83916 whole entry, looked up): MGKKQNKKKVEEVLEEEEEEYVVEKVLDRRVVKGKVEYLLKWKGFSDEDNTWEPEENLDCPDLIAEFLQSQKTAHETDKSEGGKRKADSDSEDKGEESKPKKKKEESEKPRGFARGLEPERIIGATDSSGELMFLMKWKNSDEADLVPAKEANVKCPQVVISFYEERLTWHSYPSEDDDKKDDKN
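AlphaScreen: HP1-beta (50 nM) preformed 30 min with biotin-H3(1-18)K9me3 peptide (50 nM) in PBS pH 7.4, 0.01% Tween-20. Compound added for 30 min at RT, then streptavidin donor/nickel chelate acceptor beads (10 ug/mL) for 30 min.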
BAZ2B inh = blocks human BAZ2B; AlphaScreen BAZ2B-H3K14Ac peptide displacement; Potency, µM (doses to about 114 µM), for inactives: at the top dose activity change, negative = inhibition, actives largely listed as inhibitors; hit rate 4.4% among 360,000; AID 504333; note: % is set by controls: 0 for no effect and ±100 for the full control effect; nearly all actives have a fitted effect of over 60% in size
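In this displacement format the biotinylated H3(5-23) peptide acetylated at Lys14 serves as ligand at 50 nM, with BAZ2B at 50 nM in PBS pH 7.4 containing 0.01% Tween-20. Donor and acceptor beads are 10 ug/mL final.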
Numbers without * were called inactive; ? = inconclusive; / = no result shown; ! = not active in a repeat; [ ] = dose if it differs, or a comment. Calls come from the whole dose curve; as a rule, active = well fitted curve in the direction sought with a large enough effect; inconclusive = small, poorly fitted or top-dose-only effect, or another doubt; inactive = no such curve, though single readings can be large; an effect the other way counts as inactive or inconclusive. Potency is the fitted concentration of half-maximal effect.

SMILES	Sfp inh	G9a inh	L3MBTL1 block	JMJD2A Tudor inh	HP1b chromo inh	BAZ2B inh
Cc1ccc2nsnc2c1NS(=O)(=O)c1c(C)ccc2nsnc12	-9%	50µM*	-6%	-27%	20%	?
C[C@H](CCC(=O)O)[C@H]1CC[C@@H]2[C@H]3CC[C@H]4C[C@H](O)CC[C@]4(C)[C@@H]3CC[C@@]21C	-21%	29%[59 µM]	/	/	/	/
COc1ccc2c(c1)[nH]c1c(C)nccc12	16%	13µM*!	9%	-21%	60%	?
CC[C@]12CCCN3CCC4(c5ccccc5NC4C(C(=O)O)C1)C32 (some centres not stated)	-14%	/	/	/	/	/
CN1CC(C(=O)c2ccc(Cl)cc2)C(c2ccccc2)C1 (configuration not stated)	3%	45µM*	/	-24%	-9%	-16%
CCCCCCC(=O)N/N=C/c1c(O)n(C2CC2)c(=S)[nH]c1=O	35%	9%	-18%	-16%	41%	?
Cc1ccc(N2C(=O)NC(=O)C3(Cc4ccccc4N4CCCC43)C2=O)cc1 (configuration not stated)	?	8.9µM*	-3%	-27%	33%	-2%
C[C@@H]1CC([C@H](O)CC2CC(=O)NC(=O)C2)C(=O)[C@@H](C)C1 (some centres not stated)	32%	40%[59 µM]	/	/	/	/
CCCn1c(C)c(C(=O)c2cccc3ccccc23)c2ccccc21	-15%	-34%[59 µM]	3%	-18%	29%	-4%
Cn1c(C(=O)NCCOc2ccccc2Cl)cc(=O)n(C)c1=O	23%	-11%[59 µM]	/	-23%	53%	-22%
CCOC(=O)CCCCCNC(=O)c1c(O)[nH]c(=O)[nH]c1=O	/	/	/	79µM*	4%	/
CCC(CO)NC(=O)[C@@H]1C=C2c3cccc4[nH]cc(c34)C[C@H]2N(C)C1 (some centres not stated)	/	33%[12.7 µM]	/	/	/	/
CCOC(=O)c1cccc([P+](=O)O)c1	10%	-26%[59 µM]	16%	28µM*	18%	0%
c1ccc(-c2ccc(-c3n(-c4ccccn4)c4ccccc4[n+]3-c3ccccn3)cc2)cc1	2%	35µM*	-24%	?	31%	?
Fc1ccccc1CN1CCN(c2ccc(Cl)cc2)CC1	10%	19%[2.33 µM]	/	-7%	28%	-1%
O=C(CSc1nc2c([nH]c3ccccc32)c(=O)n1-c1ccccc1)c1ccccc1	/	12%[59 µM]	/	?	11%[57 µM]	1%
COC(=O)C1=C(c2ccc(OC)c(OC)c2)C[C@@H]2CC[C@H]1N2C(=O)NCc1ccco1	/	-2%[0.501 µM]	3%	-1%	31%	5%
CCCC12CN3CC(C)(CN(C1)C3c1c(C)[nH]c(=O)[nH]c1=O)C2=O (configuration not stated)	/	?	/	-19%	16%	-13%
Clc1cncc(N2CCNCC2)n1	-10%	19%[59 µM]	/	/	/	/
CCOCCCn1c(N)c(C(=O)Nc2sc3c(c2C(=O)OC)CCCC3)c2nc3ccccc3nc21	?	5.6µM*	-5%	-31%	6%	?
O=C1CCC(c2ccccc2)(C2CCN(Cc3ccccc3)CC2)C(=O)N1 (configuration not stated)	21%	12%[59 µM]	-1%	-9%	34%	10%
CCC(=NCc1ccc2c(c1)OCO2)c1c(O)n(C)c(=O)n(C)c1=O	9%	?	-2%	-6%[57.1 µM]	46%	4%
CC1=C[C@H]2[C@]3(O)C(C=C(CO)C[C@]2(O)C1=O)[C@@H]1C(C)(C)[C@]1(O)[C@H](O)[C@H]3C (some centres not stated)	4%	/	/	/	/	/
Cc1ccccc1-n1c(O)c(C(c2ccncc2)c2c(O)n(-c3ccccc3C)c(=O)[nH]c2=O)c(=O)[nH]c1=O	-22%	25µM*	/	-11%	22%	?
Cc1cc(-c2n[nH]c(=S)n2CC(C)C)cs1	2%	3.2µM*	3%	5.6µM*	?	-5%
Clc1ccc(CO[C@@H](Cn2ccnc2)c2ccc(Cl)cc2Cl)cc1	10%	?	/	/	/	/
